The values below come from PubChem BioAssay (NCATS).

The target of assay [1] is Glucocorticoid receptor (Homo sapiens) (UniProt P04150). The assay is described as follows: GR-GFP Redistribution (AID 450;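 active = compounds whose dose series gives a full or clear partial fitted curve of increased nuclear translocation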; note: potency is the fitted concentration of half-maximal effect). The settings on record: U2OS GR-GFP nuclear translocation, laser cytometry, 2 h.
The target is the same in assay [2]. Put plainly: GR-EFC Redistribution (AID 451; calls by dose curve; note: potency is the fitted concentration of half-maximal effect). The conditions noted are these: CHO-K1 GR-EFC translocation, beta-gal luminescence, 2 h. An outline of the steps:
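CHO-K1 cells expressing nuclear EA and GR-ED fragments of b-gal; compounds titrated up to 46 uM final, 2 h at 37 C. GR nuclear translocation read as complemented b-gal luminescence after 1 h RT detection.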

In assay [3] the target is 3',5'-cyclic-AMP phosphodiesterase 4B (Homo sapiens) (UniProt Q07343). Put plainly: qHTS Assay for Inhibitors of PDE-IV (AID 607; active = well fitted activation curve with a large enough effect in the main read-out, with a control signal flat, not every such curve was filed as active; note: % of control where 0% means no effect). The settings on record: HEK293 ACTOne CNG channel cells, membrane potential fluorescence; series mostly up to 22.9 µM. An outline of the steps:
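ACTOne HEK293 cells carry a modified cAMP-gated CNG channel and express endogenous PDE4; plated 1000 cells/well, compounds up to 22.9 uM final. Membrane-potential dye fluorescence (ex 535/em 590) was read; parental cells received 10 uM forskolin + 100 uM RO 20-1724.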

Assay [4] is described as follows: Cell Viability - N2a (AID 540).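 Note: plate controls were DMSO alone for no effect and tamoxifen control for full effect; nearly all actives have a fitted effect of over 45% in size.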 The conditions noted are these: N2a mouse neuroblastoma cell viability; at 92.2 µM (top of the series). An outline of the steps: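 Luminescent ATP signal (CellTiter-Glo, 20 min at room temperature) served as the viability read-out after N2a cells were treated with compounds for 40 hours at 37 °C. Concentration-response data were fitted to the Hill equation for AC50.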

Assay [5] in a line: Cell Viability - NIH 3T3 (AID 541).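 Note: plate controls were DMSO alone for no effect and tamoxifen positive control for full effect; nearly all actives have a fitted effect of over 25% in size.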 The conditions noted are these: NIH 3T3 cell viability, qHTS; series mostly up to 92.2 µM. An outline of the steps:
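Luminescent ATP signal (CellTiter-Glo) served as the viability read-out after NIH 3T3 cells were exposed to compounds over a concentration range for 40 hr at 37 °C. Hill-equation modelling of concentration-response data gave AC50.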
On the technique in general: qHTS replaces the single test concentration by a dilution series.

A short description of assay [6]: Cell Viability - H-4-II-E (AID 543). Note: % is set by controls: 0 for no effect and ±100 for the full control effect; nearly all actives have a fitted effect of over 35% in size. The conditions noted are these: H-4-II-E rat hepatoma viability; series mostly up to 92.2 µM. Summed up:
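Luminescent ATP signal (CellTiter-Glo) served as the viability read-out, with cytotoxicity seen as a concentration-dependent ATP drop. Cells were treated for 40 hours in complete medium. AC50 values derive from Hill-equation modelling.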

The nature of assay [7]: Cell Viability - SH-SY5Y (AID 544). Note: nearly all actives have a fitted effect of over 55% in size. The conditions noted are these: SH-SY5Y neuroblastoma cell viability; at 92.2 µM (top of the series). An outline of the steps: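 Luminescent ATP read-out (CellTiter-Glo) measures loss of viable SH-SY5Y neuroblastoma cells after 40 hr compound exposure at 37 °C. AC50 values derive from standard Hill modelling of qHTS concentration-response data.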

Assay [8] is described as follows: Cell Viability - Renal Proximal Tubule (AID 545). Note: nearly all actives have a fitted effect of over 40% in size. The conditions noted are these: renal proximal tubule cells viability, primary cells of rat origin; series mostly up to 91.7 µM. An outline of the steps: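 Rat kidney proximal tubule cells, freshly isolated; 1000 cells/well, 5 hr settle, compound 40 hr 37 °C. CellTiter-Glo 20 min RT, luminescence read. AC50 by standard Hill fit.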

Assay [9] is described as follows: Cell Viability - Mesenchymal (AID 546).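 Note: cells exposed to compound for 40 hours before reading.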 The settings on record: mesenchymal cells viability, qHTS; at 91.7 µM (top of the series). Summed up:
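Human kidney mesenchymal cells from normal renal glomeruli, 1000 cells/well, rested 5 hr at 37 °C, then treated 40 hr at 37 °C in complete medium. Cellular ATP read by CellTiter-Glo luminescence; AC50 from Hill-equation fits.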

A short description of assay [10]: Cellular Toxicity (caspase-3) HepG2 (AID 654).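 Note: cells exposed to compound for 16 hours before reading.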 The conditions noted are these: HepG2 caspase-3 activation, luminescence, 0% = DMSO only, 100% = tamoxifen; series mostly up to 92.2 µM. An outline of the steps: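 Cells plated 5 hr at 37 °C, compound added, incubated 16 hr at 37 °C. Caspase-Glo 3/7 reagent followed, 20 min at room temperature, then luminescence read. Activation scored as signal increase; AC50 from Hill fit.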

Assay [11] is described as follows: Cellular Toxicity (caspase-3) Jurkat (AID 655).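 Note: cells exposed to compound for 16 h at 37 °C before reading.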 The settings on record: Jurkat caspase-3 activation, luminescence; caspase-3 activation: at 92.2 µM (top of the series), DMSO = 0%, tamoxifen = 100%. An outline of the steps:
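Luminescent caspase-3/7 readout (aminoluciferin substrate cleavage) in human T-cell leukemia Jurkat cells after 16 hr compound exposure. Concentration-response normalized to DMSO and 100 uM tamoxifen; AC50 by standard Hill equation.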

Assay [12] is described as follows: Cellular Toxicity (caspase-3) HUV-EC-C (AID 656). The settings on record: HUV-EC-C cells, caspase-3 activation (apoptosis), vehicle = 0, 100 µM tamoxifen = 100%; series mostly up to 92.2 µM. Summed up: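 Luminescent caspase-3/7 activation (aminoluciferin substrate cleavage) in HUV-EC-C cells after 16 hr compound exposure, 37°C. Signal normalized to DMSO basal and 100 uM tamoxifen as 100%; AC50 from concentration-response fitted with the Hill equation.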

The nature of assay [13]: Cellular Toxicity (caspase-3) SHSY5Y (AID 657). The settings on record: SH-SY5Y caspase-3 activation, DMSO zero, 10 µM staurosporine = 100%; series mostly up to 91.7 µM. An outline of the steps: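 Luminescent caspase-3/7 readout (aminoluciferin release) in SH-SY5Y cells after 16 h compound exposure in complete medium. Activity scaled between DMSO basal and 10 uM staurosporine as 100%; concentration-response fitted to Hill equation for AC50.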

The nature of assay [14]: Cellular Toxicity (caspase-3) BJ (AID 658). The conditions noted are these: BJ fibroblasts, luminescence, normalized: DMSO 0%, staurosporine 100%; series mostly up to 91.7 µM. Summed up: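 BJ human foreskin fibroblasts, 1000 cells/well, treated 16 hours at 37 °C in complete medium; caspase 3/7 activity by Caspase-Glo luminescence after 1 hr at room temperature. Normalized to DMSO and 10 uM staurosporine; AC50 from Hill fits.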

The nature of assay [15]: Cellular Toxicity (caspase-3) MRC-5 (AID 659). The conditions noted are these: MRC-5 cells, luminescence, normalized: DMSO 0%, 10 µM staurosporine 100%; series mostly up to 91.7 µM. Summed up: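 MRC-5 human normal lung fibroblasts, 1500 cells/well, treated 16 h at 37 °C in complete medium. Caspase 3/7 measured by Caspase-Glo luminescence after 1 h at room temperature. Normalized to DMSO and 10 uM staurosporine; AC50 from Hill fit.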

Assay [16] in a line: Cellular Toxicity (caspase-3) Mesangial (AID 660).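 Note: combined caspase 3 and 7 activity read by Caspase-Glo luminescence.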 The conditions noted are these: mesangial cells, normalized: DMSO 0%, 100 µM tamoxifen 100%; series mostly up to 91.7 µM. An outline of the steps:
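Mesangial cells, 1000/well, 5 h settle at 37 °C; compound 16 h, 37 °C; Caspase-Glo 3/7 reagent 20 min RT; luminescence. Norm.: DMSO = 0%, tamoxifen 100 uM = 100%. AC50, Hill fit.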

Assay [17] is described as follows: Cellular Toxicity (caspase-3) SK-N-SH (AID 661). The settings on record: SK-N-SH caspase-3 activation, qHTS, DMSO as zero, staurosporine as full; series mostly up to 91.7 µM. Summed up: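 Human neuroblastoma SK-N-SH, 1500 cells/well, 5 hr pre-incubation, then compound 16 hr, 37 °C. Caspase-Glo 3/7 reagent, 1 hr RT, luminescence. Norm. to DMSO/10 uM staurosporine; Hill-fit AC50.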

A short description of assay [18]: Cellular Toxicity (caspase-3) H-4-II-E (AID 663).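 Note: cells exposed to compound for 16 hr before readout.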 The conditions noted are these: H-4-II-E rat hepatoma, scaled: DMSO 0%, 100 µM tamoxifen 100%; series mostly up to 92.2 µM. Summed up:
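Rat hepatoma H-4-II-E cells (1500/well) plated 5 hr, then exposed to compound titrations for 16 hr at 37 °C. Caspase-Glo 3/7 luminescence read after 20 min at RT; data normalized to DMSO and 100 uM tamoxifen, AC50 from Hill fits.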

A short description of assay [19]: Cellular Toxicity (caspase-3) Hek293 (AID 664).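 Note: cells exposed to compound for 16 h at 37 °C before readout.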 The settings on record: HEK293 caspase-3 activation, DMSO = 0%, 100 µM tamoxifen = 100%; series mostly up to 92.2 µM. Summed up:
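Cells plated, 5 hr at 37 °C; compounds added; 16 hr at 37 °C; Caspase-Glo 3/7 reagent, 20 min RT; luminescence read. Activation expressed relative to DMSO and 100 uM tamoxifen, AC50 by Hill model.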

A short description of assay [20]: Cellular Toxicity (caspase-3) N2a (AID 665).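 Note: compound exposure lasted 16 h at 37 °C before readout.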 The conditions noted are these: N2a cells, luminescence, normalized: DMSO 0%, 10 µM staurosporine 100%; series mostly up to 92.2 µM. An outline of the steps: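 N2a cells, 1500/well, 5 h settle at 37 °C; cpd 16 h, 37 °C; Caspase-Glo 3/7, 1 h RT; luminescence. Norm: DMSO = 0, 10 uM staurosporine = 100%. AC50, Hill fit.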

Values joined by “and” are separate entries in the source; they are usually repeats but may differ in a detail not shown here. Identical values can stand only once. Values without a mark were called inactive. Results filed as inconclusive are left out. Active and inactive are the calls of the source. Unless noted, calls come from the whole dose curve; as a rule, active = well fitted curve in the direction sought with a large enough effect; inconclusive = small, poorly fitted or top-dose-only effect, or another doubt; inactive = no such curve, though single readings can be large; an effect the other way counts as inactive or inconclusive. A value given as a limit tells only on which side of the number the result lay.

Chain of Glucocorticoid receptor (Homo sapiens) (P04150 whole entry, looked up): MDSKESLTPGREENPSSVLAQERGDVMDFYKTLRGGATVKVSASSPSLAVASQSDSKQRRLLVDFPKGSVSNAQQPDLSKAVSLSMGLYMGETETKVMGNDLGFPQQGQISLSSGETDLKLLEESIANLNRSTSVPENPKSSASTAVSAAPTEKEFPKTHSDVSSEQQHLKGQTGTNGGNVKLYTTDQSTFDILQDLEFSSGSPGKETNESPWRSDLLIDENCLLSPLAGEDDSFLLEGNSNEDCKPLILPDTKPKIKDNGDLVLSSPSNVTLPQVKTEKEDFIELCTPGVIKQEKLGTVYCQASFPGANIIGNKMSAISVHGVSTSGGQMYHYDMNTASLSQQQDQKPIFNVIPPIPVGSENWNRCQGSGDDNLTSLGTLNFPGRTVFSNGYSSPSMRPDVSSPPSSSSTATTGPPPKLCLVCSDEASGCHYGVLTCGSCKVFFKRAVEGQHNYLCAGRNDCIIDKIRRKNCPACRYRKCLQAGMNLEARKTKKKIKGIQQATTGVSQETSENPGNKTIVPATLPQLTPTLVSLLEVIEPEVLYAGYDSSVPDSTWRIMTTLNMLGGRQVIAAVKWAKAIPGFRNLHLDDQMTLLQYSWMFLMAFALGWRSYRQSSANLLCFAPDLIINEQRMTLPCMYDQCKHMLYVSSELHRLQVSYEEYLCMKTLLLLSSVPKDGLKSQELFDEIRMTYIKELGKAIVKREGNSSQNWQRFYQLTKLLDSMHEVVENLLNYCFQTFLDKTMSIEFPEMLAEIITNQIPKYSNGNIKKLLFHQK
Chain of 3',5'-cyclic-AMP phosphodiesterase 4B (Homo sapiens) (Q07343 whole entry, looked up): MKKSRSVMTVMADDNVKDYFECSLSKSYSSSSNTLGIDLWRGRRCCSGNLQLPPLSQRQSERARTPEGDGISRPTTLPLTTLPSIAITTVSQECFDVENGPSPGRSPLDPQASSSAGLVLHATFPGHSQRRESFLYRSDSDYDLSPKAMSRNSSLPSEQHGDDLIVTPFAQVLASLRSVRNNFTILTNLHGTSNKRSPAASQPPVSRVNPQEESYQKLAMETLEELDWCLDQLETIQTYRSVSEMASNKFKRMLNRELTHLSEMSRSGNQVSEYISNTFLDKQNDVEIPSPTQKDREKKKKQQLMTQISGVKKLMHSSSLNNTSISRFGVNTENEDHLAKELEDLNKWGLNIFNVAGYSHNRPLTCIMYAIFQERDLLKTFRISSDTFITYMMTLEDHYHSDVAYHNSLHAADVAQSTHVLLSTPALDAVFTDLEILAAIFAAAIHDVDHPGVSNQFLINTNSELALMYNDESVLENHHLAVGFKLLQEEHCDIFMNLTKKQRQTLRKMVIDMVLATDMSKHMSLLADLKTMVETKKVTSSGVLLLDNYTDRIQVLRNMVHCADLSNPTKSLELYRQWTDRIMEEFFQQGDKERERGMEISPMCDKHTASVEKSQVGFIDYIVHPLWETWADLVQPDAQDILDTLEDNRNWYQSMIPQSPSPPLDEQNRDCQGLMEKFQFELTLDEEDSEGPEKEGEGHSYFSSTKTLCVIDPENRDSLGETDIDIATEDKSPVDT

Turning to `Nc1c(Br)cc(Br)cc1CNC1CCC(O)CC1` (configuration not stated), the Potency in assay [1] and in assay [2] was greater than 20.6 µM throughout. In assay [3], the compound was classed as inactive.

Take `Nc1ccn([C@H]2CS[C@@H](CO)O2)c(=O)n1`: the activity change, negative = cytotoxicity in assay [4] was -5.31%; in assay [9], 7.61%. In addition, the result in [5], in assay [8], in assay [10], in assay [12], in assay [13] and in assay [14] was inactive. Moreover, the outcome in assay [15], in assay [16], in assay [17], in [18], in assay [19] and in assay [20] was inactive. Besides, the Potency result in [6] is “inactive”. Further, the viability change, negative = cytotoxic in assay [7] was 1.14%. Also, in assay [11], the caspase-3 activation was -0.771%.

For the compound `CCCCCCCC(=O)O`, the activity change, negative = cytotoxicity in assay [4] is -0.485% and -3.97%; in [9], 4.9% and 1.62%. Also, the compound was classed as inactive in [5], in assay [8], in [10], in assay [12], in assay [13] and in assay [14]. The compound was classed as inactive in assay [15], in [16], in [17], in assay [18], in assay [19] and in assay [20]. In addition, the Potency entry in [6] was “inactive”. For the same compound, the viability change, negative = cytotoxic in [7] is 0.495% and -6.94%. Further, in [11], the caspase-3 activation is -0.427% and 1.06%.

With `CC1=C2[C@@H]([C@H](C)CC[C@H]2/C=C(\C)C(=O)O)[C@H](O)C1`, the activity change, negative = cytotoxicity in assay [4] is 6.2%; in assay [9] it was 8.87%. The call in assay [5], in assay [8], in assay [10], in assay [12], in [13] and in assay [14] was inactive. Further, the compound was classed as inactive in assay [15], in [16], in assay [17], in assay [18], in assay [19] and in assay [20]. The Potency result in assay [6] was “inactive”. In addition, the viability change, negative = cytotoxic in assay [7] was -4.63%. For the same compound, the caspase-3 activation in assay [11] was 0.468%.

In the case of `CC(=O)OCC(=O)[C@@]12OC3(CCCC3)O[C@@H]1C[C@H]1[C@@H]3CCC4=CC(=O)C=C[C@]4(C)[C@@]3(F)[C@@H](O)C[C@@]12C`, the Potency in assay [1] is 0.000571 µM (active).

For the compound `O=S(=O)(O)O`, the activity change, negative = cytotoxicity was -3.09% and 7.28% in [4]; -5.83% and 4.47% in assay [9]. The result in assay [5], in assay [8], in assay [10], in assay [12], in [13] and in [14] was inactive. The compound was called inactive in assay [15], in assay [16], in assay [17], in assay [18], in [19] and in assay [20]. Further, the Potency entry in [6] is “inactive”. Besides, in [7], the viability change, negative = cytotoxic is 2.52% and 9.94%. Besides, the caspase-3 activation in assay [11] was 4.57% and 0.977%.
